Experimental findings from PubChem BioAssay AID651871 (Sanford-Burnham Center for Chemical Genomics, 2012) are described below.

The assay deals with H9c2. As to the kind of experiment: cardiomyocyte survival under oxidative or metabolic stress – cell-based, panel, H9c2 and HL-1, ATP luminescence, set 2, SAR follow-up (AID 651871).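 Also: cells exposed to stressor for 2 h before ATP readout; reference of the scale not given here.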 The following applies: H9c2/HL-1 cardiomyocytes, H2O2 oxidative stress, with H2O2, run 2, at 39.5 µM (top of the series).

For the compound `COc1ccc2c(c1OC)C(=O)N1c3ccccc3C(=O)N(Cc3cccc(Cl)c3Cl)C21` (stereo unspecified), the activity (protection/inhibition) was 48.1%.
